Most compounds without a hit are left out; they make up all but 2.7% or so of the library.
MITF TRPM1 inh = MITF TRPM1 promoter inhibition in SK-MEL-5 cells | inhibition, % at 12.5 µM | actives 0.83% (n = 330,000) | SK-MEL-5 TRPM1 promoter luciferase, 24 h;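 active = mean inhibition across replicates of 60% or more, whatever share of single replicates reaches that level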
Shn3 inh set2 = reduces Shn3 3'UTR luciferase signal in osteoblasts. Clone20 osteoblast Shn3 3'UTR firefly luciferase, 24 h. inhibition, % at 12.5 µM. actives 0.52% (n = 360,000). AID 588674;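 active = mean inhibition of at least 75% with every replicate also reaching 75%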;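 also: 0% = median of neutral control wells and 100% = pilot-screen positive control compound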
Peg3 prom inh = Peg3 promoter activity inhibition; HeLa PEG-Prom luciferase reporter, luminescence, overnight; inhibition, % at 20 µM; actives 1.7% (n = 360,000); AID 588405;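 active = inhibition of at least 50% at 20 µM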
KKLEB tox = CF airway cell cytotoxicity counter-screen; KKLEB CF airway cells viability, ATPlite luminescence, overnight; stronger effect = lower value; cells stimulated with P. aeruginosa culture filtrate; activity change (cytotoxicity), % at 5 µM; actives 0.36% (n = 360,000);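 active = corrected activity change at or below -50% at 5 µM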
CF NFkB inh = blocks PAF-induced NF-kB reporter in cystic fibrosis cells | inhibition, % at 5 µM | KKLEB NF-kB-GFP reporter, GFP fluorescence overnight | actives 0.86% (n = 360,000) | AID 588850;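 active = at least 50% inhibition at 5 µM, scaled per plate between neutral and stimulator controls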;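 also: PAF is a Pseudomonas aeruginosa culture filtrate used as stimulus; plate controls were PAF-stimulated DMSO wells for no effect and unstimulated DMSO wells for full effect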
HIF-2a block = inhibitors of HIF-2a; inhibition, % at 18.8 µM; actives 0.72% (n = 360,000); 786-0 RCC cells HIF-2a reporter, luciferase luminescence, overnight;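 active = inhibition of the luminescence signal of 40% or more relative to plate controls, in a single-dose primary screen at 18.75 µM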
* = called active by the depositor; x = no result given; ! = not confirmed by another sample.

SMILES	MITF TRPM1 inh	Shn3 inh set2	Peg3 prom inh	KKLEB tox	CF NFkB inh	HIF-2a block
COC(=O)C1=C(C)NC(C)=C([N+](=O)[O-])C1c1ccccc1C(F)(F)F (stereo unspecified)	0.8	93.0*!	3.5	6.1	-35.0	-0.4
COc1cccc(-c2ccc3c(c2)O[C@H](CN(C)C(=O)c2ccccc2F)[C@H](C)CN([C@H](C)CO)S3(=O)=O)c1	x	10.3	21.6	11.0	-21.3	17.9
Nc1nc2ccccc2n1S(=O)(=O)c1ccccc1	x	16.6	32.9	-0.1	16.7	19.2
COc1ccc(/C=C2\SC(=S)N(CCC(=O)NC3C=CS(=O)(=O)C3)C2=O)cc1 (stereo unspecified)	15.8	-8.9	-47.1	7.6	12.2	74.9*
OCCNc1ncnc2c1ncn2[C@H]1CN(Cc2ccncc2)C[C@@H](CO)O1	x	-3.7	1.2	-2.3	16.6	12.3
OCCN(CCO)c1ccc(C(c2ccccc2Cl)c2ccc(N(CCO)CCO)cc2Cl)c(Cl)c1	-12.6	23.5	59.5*	10.3	9.1	25.3
CC(C)C(=O)N1CCN(c2ccc(NC(=O)COc3ccccc3[N+](=O)[O-])cc2)CC1	39.4	36.1	90.8*	-5.7	10.7	-6.4
CCOC(=O)c1c(NC(C)=O)sc2c(OCCN(CC)CC)c(Br)ccc12	-23.5	-3.1	27.1	-1.9	-26.5	-2.0
O=C1CSC(=S)N1c1cccnc1	3.4	26.8	22.1	-17.3	16.2	10.8
COc1ccc(C(C)(NC(C)=O)c2nc(-c3ccc(F)cc3OC)cs2)cc1 (stereo unspecified)	x	14.7	26.5	8.7	-12.1	15.7
O=C(Nc1ccc2c(c1)OCO2)c1ccccn1	-47.1	-40.1	-233.8	1.7	10.9	-170.6
N#C/C(=C(/O)CCl)c1nc2ccccc2[nH]1	79.6*	9.2	26.9	-11.8	11.9	-63.0
COc1cc(/C=C/C(C)=O)cc(OC)c1OC	0.1	-37.7	-0.6	10.3	-5.6	8.2
CC(C)(C)NC(=O)COC(=O)c1c2c(nc3ccccc13)CCC2	8.7	14.6	39.8	-0.8	14.1	14.1
CN(C)CC1CCC/C(=C\c2ccc(OC(=O)/C=C/c3ccc(Cl)c(Cl)c3)cc2)C1=O (stereo unspecified)	1.8	6.9	94.6*	12.7	-26.3	8.1
O=[N+]([O-])c1cc(Cl)ccc1Sc1cccc2cccnc12	19.9	-1.6	5.2	-6.3	3.9	-14.1
Cc1ccc(S(=O)(=O)N2CCCC(C(=O)NCCc3ccc(Cl)cc3)C2)cc1 (stereo unspecified)	x	-13.3	4.2	6.3	4.1	-1.9
CCOC(=O)/C=C/S(=O)(=O)c1ccc(NC(C)=O)cc1	92.2*	96.5*	102.5*	-37.8	90.4*	38.7
COc1cc(C(C)=O)ccc1OCC(=O)OC(C)C(=O)c1ccc(F)cc1 (stereo unspecified)	5.5	-3.9	12.5	0.5	9.8	0.9
COc1ccc(/C=C2/Sc3ccc(C(=O)NCCN4CCCCCC4)cc3NC2=O)cc1	95.3*	52.7	104.7*	-7.5	4.6	2.9
COc1ccc(Nc2cc(NCCCO)c([N+](=O)[O-])c3nonc23)cc1	19.1	19.4	29.9	-6.0	-14.2	-9.3
CC[C@]12c3[nH]c4ccc(Cl)cc4c3CCN1C(=O)[C@@H](CC(=O)NCC13CC4CC(CC(C4)C1)C3)C[C@@H]2C(=O)N1CCN(C(=O)C2CC2)CC1	26.6	66.3	55.5*	-2.1	13.0	-64.9
C[C@@H]1CCCCO[C@@H](CN(C)S(=O)(=O)c2cn(C)cn2)[C@@H](C)CN([C@H](C)CO)C(=O)c2cc(NC(=O)Nc3ccc(C(F)(F)F)cc3)ccc2O1	x	-11.0	-3.5	12.7	3.4	10.6
O=C1NC[C@@H](CCCCN2CCN(CC3CCCCC3)C(=O)C2=O)N(CCC2CCCCC2)C1=O	x	x	x	x	x	0.7
Cc1ccc(Nc2cc(C)nn2-c2nc(C)cc(=O)[nH]2)cc1	98.4*	30.9	108.4*	31.7	52.2*	40.3*
SMILES	MITF TRPM1 inh	Shn3 inh set2	Peg3 prom inh	KKLEB tox	CF NFkB inh	HIF-2a block
CCCC(=O)N1CCCC1(C)C(=O)Nc1ccc(-n2cncn2)cc1 (stereo unspecified)	x	-13.9	-12.7	1.0	-21.7	-6.2
CCCS(=O)(=O)NC(=O)C1(C)CCCN(C(=O)c2ccc3c(c2)OCO3)C1 (stereo unspecified)	x	1.1	6.2	4.2	1.5	5.0
CC1(Cc2ccc(Cl)s2)C(=O)Nc2c(Cl)ccc(Cl)c21 (stereo unspecified)	x	-9.5	16.6	13.4	7.5	5.4
COc1ccc(CC(N)c2csc(Nc3ccccn3)n2)cc1 (stereo unspecified)	x	17.4	-32.8	-12.7	-1.7	-38.4
COC(=O)c1ccc(-c2nn(C)c(=O)c3ccccc23)cc1	4.9	-2.9	2.0	3.0	-1.6	7.6
CCOc1ccc2nc(N(CCCN(C)C)C(=O)c3ccc4c(c3)CCCC4)sc2c1	6.4	0.6	16.8	-13.9	7.1	-21.8
COc1cc(/C=C2\CC/C(=C\c3cc(OC)c(O)c(OC)c3)C2=O)cc(OC)c1O	67.6*	34.3	104.5*	-44.4	62.4*	-30.1
O=Cc1ccc(OCc2cccc(C(F)(F)F)c2)cc1O	0.9	4.2	-0.2	8.2	17.5	-106.9
N#C/C(=C\c1ccc(N2CCOCC2)o1)c1ccccc1	-89.2	92.1*	-312.7	14.4	-40.1	-259.9
COc1cccc(Nc2nc(C(N)CCc3ccccc3)cs2)n1 (stereo unspecified)	x	6.5	109.3*	-29.8	41.3	9.8
Nc1c(Br)cc2c(c1Br)C(O)c1ccccc1-2 (stereo unspecified)	2.3	93.8*	-41.8	-7.6	-15.0	-41.1
NC(Cc1ccc(F)cc1)c1csc(Nc2cc(NCc3ccco3)ncn2)n1 (stereo unspecified)	x	0.2	70.3*	-21.0	22.8	13.7
COc1cccc(C(C)(O)c2nc(-c3ccc(N(C)C)cc3)cs2)c1 (stereo unspecified)	x	59.7	-98.3	12.0	9.0	-107.4
CCCCNC(=O)c1ccc2nc(CC)c(N(C)Cc3cccs3)n2c1	x	8.9	22.8	-6.2	-3.7	-2.4
COc1ccc(NC(=O)NC2CCCc3ccccc32)cc1OC (stereo unspecified)	1.1	12.1	11.2	6.1	3.8	17.8
ClCc1nc2ccccc2n1Cc1ccccc1	52.7	16.7	107.4*	0.4	10.8	20.8
CC(C)C[C@H]1CN=C(N(C)C)N1CC(C)C	-7.6	18.7	-16.7	21.2	-12.0	12.0
Cc1ccc(S(=O)(=O)N2CCN(CC(=O)N/N=C\c3ccc(Cl)c([N+](=O)[O-])c3)CC2)cc1	-4.5	0.4	68.7*	-1.6	-11.2	25.3
Cc1ccccc1NC(=O)C(Cl)=C(Cl)Cl	35.5	4.6	55.0*	12.3	-16.8	-40.9

Source: PubChem BioAssay
